The source of these data is PubChem BioAssay (EPA / NIEHS).

Read-out in test [1]: Tissue Factor, F3 (gene 2152)
Nature of the test: BSK_CASM3C_TissueFactor: BioMAP Diversity Plus: CASM3C Assay for Tissue Factor Biomarker Activity (AID 2283052).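 Note: cell surface tissue factor protein level read by ELISA.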 As to conditions: primary human coronary artery smooth muscle cells; actives raise or lower the signal.

Read-out in test [2]: Interferon-gamma inducible Protein 10 (IP10), CXCL10 (gene 3627)
Put plainly: BSK_hDFCGF_IP10: BioMAP Diversity Plus: hDFCGF Assay for Interferon-gamma inducible Protein 10 (IP10) Biomarker Activity (AID 2283053). The settings on record: primary human foreskin fibroblasts; actives raise or lower the signal. In short, it runs like this:
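ELISA read-out of IP-10 (CXCL10) from primary human skin fibroblasts, 24 h after compound addition. Gain or loss of signal versus DMSO baseline, bidirectional curve fitting.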

Read-out in test [3]: Urokinase-type plasminogen activator receptor (uPAR), PLAUR (gene 5329)
Nature of the test: BSK_CASM3C_uPAR: BioMAP Diversity Plus: CASM3C Assay for Urokinase-type plasminogen activator receptor (uPAR) Biomarker Activity (AID 2283054).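 Note: cell-surface uPAR protein level quantified by ELISA.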 The settings on record: primary human coronary artery smooth muscle cells; actives raise or lower the signal.

Read-out in test [4]: Vascular cell adhesion molecule 1 (VCAM1), VCAM1 (gene 7412)
Put plainly: BSK_CASM3C_VCAM1: BioMAP Diversity Plus: CASM3C Assay for Vascular cell adhesion molecule 1 (VCAM1) Biomarker Activity (AID 2283055).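 Note: VCAM-1 protein level quantified by ELISA on the cells.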 The settings on record: primary human coronary artery smooth muscle cells; actives raise or lower the signal.

Read-out in test [5]: Collagen III, COL3A1 (gene 1281)
Put plainly: BSK_hDFCGF_CollagenIII: BioMAP Diversity Plus: hDFCGF Assay for Collagen III Biomarker Activity (AID 2283056). As to conditions: primary human foreskin fibroblasts; actives raise or lower the signal. In short, it runs like this:
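Response relative to DMSO, fitted in both directions, reflects ELISA-measured collagen III in human primary skin fibroblasts 24 h after compound addition.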

Read-out in test [6]: Epidermal growth factor receptor (EGFR), EGFR (gene 1956)
Nature of the test: BSK_hDFCGF_EGFR: BioMAP Diversity Plus: hDFCGF Assay for Epidermal growth factor receptor (EGFR) Biomarker Activity (AID 2283057). As to conditions: primary human foreskin fibroblasts; actives raise or lower the signal. In short, it runs like this:
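ELISA readout of EGFR on human dermal fibroblasts (primary foreskin cells), 24 h post-dosing; bidirectional curve fit vs DMSO baseline, gain or loss of signal scored.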

Read-out in test [7]: Interleukin-8 (IL8), CXCL8 (gene 3576)
Put plainly: BSK_hDFCGF_IL8: BioMAP Diversity Plus: hDFCGF Assay for Interleukin-8 (IL8) Biomarker Activity (AID 2283058). The settings on record: primary human foreskin fibroblasts; actives raise or lower the signal. The method in brief:
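Fibroblast monolayers (human foreskin, hDFCGF) received test chemical for 24 h before ELISA detection of IL-8; either increases or decreases relative to DMSO count as activity.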

Test [8] can be described thus: BSK_hDFCGF_Proliferation: Cell Proliferation Assessment in the BioMAP Diversity Plus: hDFCGF Assay (AID 2283059).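 Note: curves fitted for both rise and fall of signal versus DMSO baseline.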 The settings on record: primary human foreskin fibroblasts. The method in brief:
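Total protein read at 560 nm after 0.1% SRB staining of TCA-fixed human skin fibroblasts, […]. Activity is fitted in both directions relative to DMSO as baseline.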

Read-out in test [9]: Macrophage colony-stimulating factor (MCSF), CSF1 (gene 1435)
Nature of the test: BSK_hDFCGF_MCSF: BioMAP Diversity Plus: hDFCGF Assay for Macrophage colony-stimulating factor (MCSF) Biomarker Activity (AID 2283060). As to conditions: primary human foreskin fibroblasts; actives raise or lower the signal. In short, it runs like this: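 fibroblasts (human foreskin, primary), 24 h post-dose; M-CSF by ELISA; bidirectional fit, DMSO = baseline.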

Test [10] is described as follows: BSK_hDFCGF_SRB: Viability Assessment in the BioMAP Diversity Plus: hDFCGF Assay (AID 2283061).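 Note: cells exposed to compound for 24 h before the read.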 The settings on record: primary human foreskin fibroblasts. The method in brief: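 SRB-based viability read on primary human skin fibroblasts at 24 h: TCA fixation, 0.1% dye, 560 nm. Gain or loss of signal is fitted against the DMSO negative control.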

Calls of active or inactive are those of the source. Rule for the calls: active = hit-call score of the fitted dose curve at least 0.9, where 1 is the maximum; inactive = score below 0.9.

Turning to `CC[C@H]1CC[C@H](NCc2cc3c(cc2OC)[C@H]2C[C@H]2C(=O)N3C)[C@H](c2ccccc2)N1`, the outcome in [1], in [2], in test [3], in [4], in [6] and in test [7] was inactive. Besides, the result in test [9] and in test [10] was inactive. Further, the AC50 in [5] was 1.57 µM (active); in test [8], 20 µM (active).
For the compound `CC(=O)c1ccc2c(c1)[C@H](NC(=O)c1ccc(F)cc1)[C@@H](O)C(C)(C)O2`, the result in [1], in [2], in [3], in [4], in [5] and in test [6] was inactive. Besides, the outcome in test [7], in test [8], in test [9] and in test [10] was inactive.
Regarding `COc1cccc(-c2ccc(/C=C\CN3CCCCCC3)cc2Cl)c1`, the result in test [1] and in test [4] was inactive. Also, the AC50 in test [2] was 27.3 µM (active); in test [3], 25.9 µM (active); in test [5], 12.1 µM (active); in [6], 32.2 µM (active); in [7] it was 34.1 µM (active); in test [8] it was 3.59 µM (active). Besides, the half-maximal activity concentration (AC50) is 22.4 µM (active) in test [9] and 27.2 µM (active) in test [10].
Regarding `CCCCC(CC)COC(=O)CCCCCCCCC(=O)OCC(CC)CCCC` (stereo unspecified), the outcome in test [1], in test [3], in test [4], in test [5], in test [6] and in test [7] was inactive. In addition, the outcome in test [8], in test [9] and in [10] was inactive. The AC50 in test [2] is 6.18 µM (active).
Regarding `O=C(O)CC(O)C(=O)O` (stereo unspecified), the result in test [1], in [2], in test [3], in test [4], in [5] and in test [6] was inactive. Also, the outcome in [7], in test [8], in test [9] and in test [10] was inactive.
As for `Cn1c(=O)c2c(ncn2C)n(C)c1=O`, the result in [1], in [2], in [3], in test [4], in test [5] and in [7] was inactive. Besides, the outcome in [8], in test [9] and in test [10] was inactive.
As to `C[C@](N)(Cc1ccc(O)c(O)c1)C(=O)O`, the result in test [1], in test [3], in [4], in [5], in [6] and in test [7] was inactive. In test [10], the outcome was inactive. The AC50 is 23.2 µM (active) in test [2], 12.5 µM (active) in test [8] and 26.6 µM (active) in [9].
Take `Cn1c(=O)cc(Oc2ccc(F)cc2F)c2cnc(NCC(C)(C)O)nc21`: the outcome in test [1], in [3], in [4], in test [5], in test [6] and in [7] was inactive. Besides, the result in test [8] and in [10] was inactive. The concentration at half-maximal activity (AC50) is 1.15 µM (active) in test [2] and 0.691 µM (active) in test [9].
Take `Nc1ccc(Nc2ccccc2)cc1`: the result in [1], in test [2], in [4], in test [5], in [6] and in test [7] was inactive. The result in test [9] and in test [10] was inactive. Besides, the values for the half-maximal activity concentration (AC50) in test [3] and in test [8] were 2.33 µM (active) and 7.37 µM (active), respectively.
For the compound `CC/C(=C\C(=N/O)C(N)=O)C(C)[N+](=O)[O-]` (stereo unspecified), the result in test [1], in test [2], in test [3], in [4], in [5] and in [6] was inactive. Further, the result in test [7], in test [8], in test [9] and in test [10] was inactive.
In the case of `CCCN(C1CCN(C(=O)C2CCNCC2)CC1)[C@@H]1CCc2ccc(OC)cc2C1`, the result in [1], in test [2], in test [3], in test [4], in [5] and in [6] was inactive. For the same compound, the result in test [7], in test [8], in test [9] and in test [10] was inactive.
Take `Nc1nc2ncc(CNc3ccc(C(=O)N[C@@H](CCC(=O)O)C(=O)O)cc3)nc2c(=O)[nH]1`: the outcome in [1], in [2], in test [3], in test [4], in test [5] and in test [6] was inactive. Also, the outcome in test [7], in test [8], in test [9] and in test [10] was inactive.
`CN(C)c1ccc(Cc2ccc(N(C)C)cc2)cc1`: the result in test [1], in [2], in test [4], in test [5], in test [6] and in test [7] was inactive. Further, the result in test [9] and in test [10] was inactive. For the same compound, the AC50 was 2.98 µM (active) in [3] and 3 µM (active) in [8].
On to `O=C(OC[C@H]1O[C@@H](OC(=O)c2cc(O)c(O)c(OC(=O)c3cc(O)c(O)c(O)c3)c2)[C@H](OC(=O)c2cc(O)c(O)c(OC(=O)c3cc(O)c(O)c(O)c3)c2)[C@@H](OC(=O)c2cc(O)c(O)c(OC(=O)c3cc(O)c(O)c(O)c3)c2)[C@@H]1OC(=O)c1cc(O)c(O)c(OC(=O)c2cc(O)c(O)c(O)c2)c1)c1cc(O)c(O)c(OC(=O)c2cc(O)c(O)c(O)c2)c1`, for which the outcome in test [1], in test [3], in test [4], in test [6], in [7] and in test [10] was inactive. Further, the figures for the half-maximal activity concentration (AC50) in test [2], in test [8] and in [9] were 0.986 µM (active), 3.77 µM (active) and 1.21 µM (active), respectively.
For `CC1(C)C(=O)N(Br)C(=O)N1Br`, the outcome in test [1], in test [2], in [3], in test [4], in test [5] and in test [6] was inactive. Also, the outcome in test [7], in [8], in [9] and in test [10] was inactive.
Consider `CCCCCCc1ccc(O)cc1O`, for which the outcome in test [1], in test [3] and in test [4] was inactive. For the same compound, the AC50 was 29.8 µM (active) in [2]; 17.5 µM (active) in test [5]; 20 µM (active) in test [6]; 19 µM (active) in [8]; 28.1 µM (active) in test [9].
Turning to `O=C(O)CCN(C1(C(=O)NO)CCCC1)S(=O)(=O)c1ccc(Oc2ccc(F)cc2)cc1`, the result in test [1], in test [2], in [3], in test [4], in [5] and in test [6] was inactive. Also, the outcome in test [7], in [8], in test [9] and in test [10] was inactive.
For the compound `Nc1cccc(N)c1`, the result in [1], in test [2], in test [3], in [4], in [5] and in test [6] was inactive. For the same compound, the outcome in test [7], in test [9] and in test [10] was inactive. Besides, in [8], the AC50 was 0.148 µM (active).
`Cc1ccc(N)cc1O`: the result in test [1], in test [2], in test [3], in [4], in test [5] and in test [6] was inactive. The result in test [7], in [9] and in test [10] was inactive. Besides, in test [8], the AC50 is 23.9 µM (active).
Consider `CC[C@H]1OC(=O)[C@H](C)[C@@H](O[C@H]2C[C@@](C)(OC)[C@@H](O)[C@H](C)O2)[C@H](C)[C@@H](O[C@@H]2O[C@H](C)C[C@H](N(C)C)[C@H]2O)[C@](C)(O)C[C@@H](C)C(=O)[C@H](C)[C@@H](O)[C@]1(C)O`, for which the result in test [1], in [2], in [3], in [4], in [5] and in [6] was inactive. In addition, the result in test [7], in test [8], in [9] and in test [10] was inactive.
For the compound `O=C(O)c1cccc(Oc2ccccc2)c1`, the outcome in [1], in test [2], in [3], in test [4], in test [5] and in test [6] was inactive. Also, the outcome in test [7], in [8], in [9] and in test [10] was inactive.
